Source: PubChem (National Center for Advancing Translational Sciences (NCATS))
Peg3 imprint = induces erasure of genomic imprints in mouse ES cells; mouse ES Peg3-LacZ reporter, beta-gal luminescence, 40 h; Potency, µM (doses to about 60.7 µM), without a hit: at the highest dose activity change, positive = activation, usual class: activators; hit rate 0.02% among 110,000
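Each well holds 300 Peg3LacZ-Neo (maternal) female ES cells incubated 40 h at 37C, 5% CO2. LacZ is measured by BetaGlo luminescence, with AC50 and maximum efficacy derived from dose-response curves.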
p53ts 39C kill = cytotoxicity in p53ts cells at nonpermissive temperature; H1299-p53A138V viability at 39C, ATP luminescence, 24 h; Potency, µM (titrated, usually from 46.1 µM), for the others: at the top dose activity change, negative = cell killing, hits mostly cytotoxic; hit rate 1.5% among 130,000; note: % is set by controls: 0 for no effect and ±100 for the full control effect; nearly all actives have a fitted effect of over 55% in size
TSHR agonist = activates the human thyroid stimulating hormone receptor; hit rate 0.48% among 73,000; P16473; HEK293-CNG-TSHR cells (CNG channel as cAMP sensor), membrane potential dye, cAMP; Potency, µM (series often up to 57.1 µM), for inactives: top-dose activation, hits mostly activators; AID 926; active = well fitted activation curve with a large enough effect in the main read-out, with a control signal flat, not every such curve was filed as active; inconclusive = small, poorly fitted or top-dose-only effect, or a change in a side signal; inactive = no such curve, though single readings can be large or run the other way; % of control where 0% means no effect;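 note: the control signal comes from parental cells without the receptor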
Target sequence (P16473 whole entry, looked up): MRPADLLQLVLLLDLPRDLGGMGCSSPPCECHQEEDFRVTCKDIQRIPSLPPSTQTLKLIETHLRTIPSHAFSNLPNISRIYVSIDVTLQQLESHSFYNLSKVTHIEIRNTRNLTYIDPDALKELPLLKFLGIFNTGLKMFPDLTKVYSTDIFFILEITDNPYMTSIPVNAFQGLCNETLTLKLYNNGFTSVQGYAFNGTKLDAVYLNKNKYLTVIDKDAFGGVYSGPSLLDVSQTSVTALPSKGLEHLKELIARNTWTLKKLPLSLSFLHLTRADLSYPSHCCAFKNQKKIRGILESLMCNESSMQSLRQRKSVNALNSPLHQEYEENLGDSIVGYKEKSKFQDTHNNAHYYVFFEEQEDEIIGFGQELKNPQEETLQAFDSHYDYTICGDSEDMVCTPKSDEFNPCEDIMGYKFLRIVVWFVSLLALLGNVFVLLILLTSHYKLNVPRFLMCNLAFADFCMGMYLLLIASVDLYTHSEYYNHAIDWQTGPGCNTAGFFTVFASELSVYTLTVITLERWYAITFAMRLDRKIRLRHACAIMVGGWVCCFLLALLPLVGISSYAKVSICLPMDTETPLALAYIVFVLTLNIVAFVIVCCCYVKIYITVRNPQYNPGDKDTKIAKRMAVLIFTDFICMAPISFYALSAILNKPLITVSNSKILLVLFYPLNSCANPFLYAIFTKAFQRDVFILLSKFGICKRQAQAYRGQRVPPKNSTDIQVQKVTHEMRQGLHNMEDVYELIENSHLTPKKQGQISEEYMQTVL
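cAMP rise detected as CNG-channel membrane depolarization by fluorescent dye (emission 590 nm), 30 min after compound, following 60 min dye loading containing 100 uM RO 20-1724 at room temperature. Cells: TSHR/CNG HEK 293, with parental CNG HEK 293 as control.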
HEK293 cAMP cs = raises cAMP in parental HEK293 cells, TSHR agonist counter-screen. parental HEK293 CNG cAMP sensor, membrane potential fluorescence. Potency, µM (titrated, usually from 57.1 µM), inactives show at the highest dose activation, hits mostly activators. hit rate 2.5% among 73,000; note: % of control where 0% means no effect; nearly all actives have a fitted effect of over 55% in size
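Parental HEK 293 cells stably expressing a modified CNG channel (no TSHR) report cAMP rise as membrane depolarization. Membrane potential dye with 100 uM RO 20-1724 was loaded for 60 min at room temperature, then compound added for 30 min; fluorescence read at 590 nm.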
IkB sig inh = inhibitors of IkB signaling in ABC-DLBCL cells. ABC-DLBCL IkBa-CBG/CBR dual luciferase ratio, 4 h; response scale: scaled: untreated 0%, proteasome inhibitor 100%. Potency, µM (doses to about 57.1 µM), inactives show at the top dose IkBa stabilization activation. hit rate 0.04% among 110,000. AID 445; active = well fitted curve in the direction sought with a large enough effect in the signal ratio, not every such curve was filed as active; inconclusive = small, poorly fitted or top-dose-only effect, or a change in a side signal; the % refers to the signal ratio;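 note: the direction sought is a rising ratio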
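Luminescence ratio of IκBα-fused green versus native red beetle luciferase in OCI-Ly3 cells, 4 h post-doxycycline with compound; red signal alone, scaled from basal (0%) to zero light (-100%), flagged nonspecific or cytotoxic effects.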
p53ts 32C tox = kills p53ts cells at the permissive temperature | Potency, µM (doses to about 46.1 µM), inactives show top-dose activity change, negative = cytotoxicity, hits mostly cytotoxic | H1299-p53A138V at 32C, ATP luminescence viability, 24 h | hit rate 0.93% among 130,000;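 note: 0% = DMSO and -100% = full killing by reference compound; nearly all actives have a fitted effect of over 55% in size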
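Viability by ATPlite luminescence after 24 h compound treatment (up to 46 uM) at the permissive 32C. Cells are H1299 carrying p53 A138V. Scale runs from DMSO basal to 100 uM tamoxifen as full kill; AC50 from Hill fits.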
* = called active by the depositor; [ ] = dose if it differs, or a comment. An excerpt weighted towards active compounds, which were near 3.1% of everything screened. Unless noted, calls come from the whole dose curve; as a rule, active = well fitted curve in the direction sought with a large enough effect; inconclusive = small, poorly fitted or top-dose-only effect, or another doubt; inactive = no such curve, though single readings can be large; an effect the other way counts as inactive or inconclusive. Potency is the fitted concentration of half-maximal effect.

What do the screens show for `COc1ccc(OCC(=O)NC2CC(=O)N(c3ccc4c(c3)OCCO4)C2)cc1` (stereo not drawn)?
Peg3 imprint: 14%[10.9 µM]; p53ts 39C kill: -11%; IkB sig inh: -2%; p53ts 32C tox: -2%

Results for O=C(Nc1ccccc1)N1CC[C@@]2(CCCN(C(=O)c3cc(C(F)(F)F)cc(C(F)(F)F)c3)C2)C1 ?
p53ts 39C kill: -9%; TSHR agonist: 5%; HEK293 cAMP cs: 25%; IkB sig inh: -1%[11.4 µM]; p53ts 32C tox: 0%

How did CCCN(CCC)c1nc(NC2CCN(C(=O)OCC)CC2)nc(OC)n1 do in these assays?
Peg3 imprint: -25%; p53ts 39C kill: 20µM*; TSHR agonist: inconclusive; HEK293 cAMP cs: inconclusive; IkB sig inh: inconclusive; p53ts 32C tox: 48%

How did CC(=O)NC1=C(NC2CCS(=O)(=O)C2)C(=O)c2ccccc2C1=O (stereo not drawn) do in these assays?
p53ts 39C kill: inconclusive; p53ts 32C tox: 16µM*

How did C=C1c2cccc(OC)c2O[C@H](C(=O)OCC)[C@@H]1CCC(C)C do in these assays?
Peg3 imprint: 25%

How did Cc1cc(-n2c(SCc3ccccc3F)nc3[nH]ncc3c2=O)ccc1Cl do in these assays?
Peg3 imprint: -11%[10.9 µM]; p53ts 39C kill: 16µM*; IkB sig inh: inconclusive; p53ts 32C tox: 12%

Results for CCOC(=O)C1=C(C)Nc2nc(SC)nn2C1c1ccc(C(=O)OC)cc1 (stereo not drawn) ?
Peg3 imprint: -12%; p53ts 39C kill: -7%; TSHR agonist: 16µM*; HEK293 cAMP cs: 12%; IkB sig inh: -1%; p53ts 32C tox: 2%

What do the screens show for `CCCOc1ccccc1C(=O)N1CCCCC1CCN1CCCCC1` (stereo not drawn)?
Peg3 imprint: -10%[10.9 µM]; p53ts 39C kill: 22µM*; IkB sig inh: 1%; p53ts 32C tox: -3%

How did CCCCN1C(=O)C(O)(CC(=O)c2ccc(C(C)(C)C)cc2)c2ccccc21 (stereo not drawn) do in these assays?
Peg3 imprint: -12%[10.9 µM]; p53ts 39C kill: 13µM*; IkB sig inh: inconclusive; p53ts 32C tox: inconclusive

Results for COc1ccccc1CN(Cc1ccco1)c1cnc(S(C)(=O)=O)nc1C(=O)Nc1ccccc1Cl ?
Peg3 imprint: -13%[10.9 µM]; p53ts 39C kill: 3%; IkB sig inh: 0%; p53ts 32C tox: 4%

How did CCn1c(C)nc2cc(-c3nc4n(n3)Cc3ccccc3-4)ccc21 do in these assays?
Peg3 imprint: -97%; p53ts 39C kill: 0.4µM*; TSHR agonist: 0%; HEK293 cAMP cs: -5%; IkB sig inh: 0%; p53ts 32C tox: 0.32µM*

How did CCCn1c(=O)c2ccccc2n2c(SCc3c(C(=O)OCC)oc4ccccc34)nnc12 do in these assays?
Peg3 imprint: 2%; p53ts 39C kill: 32%; TSHR agonist: inconclusive; HEK293 cAMP cs: 16µM*; IkB sig inh: inconclusive; p53ts 32C tox: 18%

How did CNS(=O)(=O)c1ccc(NC(=O)c2cnn3c(C(F)F)cc(-c4ccccc4)nc23)cc1 do in these assays?
Peg3 imprint: 6%[10.9 µM]; p53ts 39C kill: 13µM*; IkB sig inh: -1%; p53ts 32C tox: 6%

What do the screens show for `CCN(c1ccccc1)c1ncnc2c1cnn2-c1ccc(OC)cc1`?
Peg3 imprint: -5%[10.9 µM]; p53ts 39C kill: 13µM*; IkB sig inh: inconclusive; p53ts 32C tox: inconclusive

How did O=c1ccn([C@H]2O[C@H](CO)[C@@H](O)[C@@H]2O)c(=O)[nH]1 do in these assays?
TSHR agonist: 6%; HEK293 cAMP cs: -3%; IkB sig inh: -1%[11.4 µM]

How did CCc1nc(SCC(=O)NCc2ccco2)c2c3c(sc2n1)CCCC3 do in these assays?
Peg3 imprint: 4%; p53ts 39C kill: -13%; TSHR agonist: inconclusive; HEK293 cAMP cs: 5µM*; IkB sig inh: -1%; p53ts 32C tox: -14%

What do the screens show for `Cc1ccc(NC(=O)c2ccc3c(=O)n4nc(Nc5ccccc5C)sc4nc3c2)cc1C`?
Peg3 imprint: 9%[10.9 µM]; p53ts 39C kill: 38%; IkB sig inh: inconclusive; p53ts 32C tox: 13µM*

What do the screens show for `Cc1ccc2oc(-c3ccc(NC(=O)CCC(=O)O)cc3)nc2c1`?
Peg3 imprint: -18%[10.9 µM]; p53ts 39C kill: 16µM*; IkB sig inh: inconclusive; p53ts 32C tox: inconclusive

How did C#CCn1c(/C=C/c2ccc(Cl)cc2)nc2ccccc21 do in these assays?
Peg3 imprint: -26%[10.9 µM]; p53ts 39C kill: 3.2µM*; IkB sig inh: inconclusive; p53ts 32C tox: 4µM*

Results for COc1ccccc1CNc1ccnc(-c2ccc(C(=O)N(C)C)cc2)n1 ?
Peg3 imprint: -22%; p53ts 39C kill: -2%; HEK293 cAMP cs: 17%; IkB sig inh: 3%[11.4 µM]; p53ts 32C tox: 5%

What do the screens show for `Cn1c(=O)c2c(nc(CN3CCc4ccccc4C3)n2CCc2ccccc2)n(C)c1=O`?
Peg3 imprint: 12%; p53ts 39C kill: 14%; TSHR agonist: inconclusive; HEK293 cAMP cs: 5µM*; IkB sig inh: -1%; p53ts 32C tox: -1%

What do the screens show for `COc1cc(C(=O)NCC(c2cccnc2)N2CCc3ccccc32)cc(OC)c1OC` (stereo not drawn)?
Peg3 imprint: -14%[10.9 µM]; p53ts 39C kill: -14%; IkB sig inh: inconclusive; p53ts 32C tox: -4%

Results for CC1=C(c2ccc(C)c(C)c2)S(=O)(=O)N=C1N1CCC(C(=O)NCCc2ccco2)CC1 ?
Peg3 imprint: 11%[10.9 µM]; p53ts 39C kill: -3%; IkB sig inh: 0%; p53ts 32C tox: 34%

Results for CCc1ccc2nc(N3CCN(C(=O)c4ccco4)CC3)sc2c1 ?
Peg3 imprint: -7%[10.9 µM]; p53ts 39C kill: inconclusive; IkB sig inh: -1%; p53ts 32C tox: 7%

How did CN(Cc1ccco1)c1ncnc2ccc(-c3ccoc3)cc12 do in these assays?
Peg3 imprint: -54%; p53ts 39C kill: -7%; TSHR agonist: inconclusive; HEK293 cAMP cs: 16µM*; IkB sig inh: inconclusive; p53ts 32C tox: 2%

Results for CCS(=O)(=O)CCSc1nc(-c2ccc(Br)cc2)cc(-c2ccccc2)c1C#N ?
Peg3 imprint: -21%[10.9 µM]; p53ts 39C kill: inconclusive; IkB sig inh: 0%; p53ts 32C tox: 3%
